The values below come from PubChem BioAssay (NCATS).

Records with an inconclusive call do not appear. Active and inactive are the calls of the source. The call rests on the fitted dose curve; in most records, active means well fitted curve in the direction sought with a large enough effect; inconclusive means small, poorly fitted or top-dose-only effect, or another doubt; inactive means no such curve, though single readings can be large; an effect the other way counts as inactive or inconclusive.
Potency means the concentration at half of the fitted maximal effect.

In one experiment the target is Aldehyde dehydrogenase, mitochondrial (Homo sapiens) (UniProt P05091). Nature of the experiment: qHTS for Inhibitors of the Aldehyde Dehydrogenase Family (ALDH2) Primary screen (AID 2061308). Further: nearly all actives have a fitted effect of over 55% in size.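 On activity change, negative = inhibition: plate controls were vehicle for no effect and reference inhibitor for full effect.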 To be noted: ALDH2 enzyme inhibition qHTS, 1536-well; series mostly up to 56 µM; activity change, negative = inhibition: at the top concentration.
As for `Cc1ccnc(NC(=S)N2CCN(c3cc(Cl)cc(Cl)c3)CC2)c1`, the Potency is 2.24 µM (active). With `Cc1c(NC(=O)OCC2COCCN2)cn2ncnc(Nc3ccc4c(cnn4Cc4cccc(F)c4)c3)c12` (stereo not given), the “activity change, negative = inhibition” value is -0.168% (inactive). With `Cc1c[nH]c2ncnc(N3CCC(CN)(C(=O)Nc4cccc(OC(=O)N(C)C)c4)CC3)c12`, the “activity change, negative = inhibition” value was 6.98% (inactive).

As to `CCn1c(=O)c(-c2ccc(Cl)cc2Cl)cc2cnc(Nc3ccc(N4CCNCC4)c(F)c3)nc21`, the “activity change, negative = inhibition” value is 10.2% (inactive). Turning to `[2H]C([2H])(Nc1nc(-c2ccccc2C([2H])(C([2H])([2H])[2H])C([2H])([2H])[2H])ncc1C)c1ccc(-n2ccnn2)cc1`, the “activity change, negative = inhibition” value was 105% (inactive). Same read-out and setting: the figure for `O=C(c1ccc(/C=C/c2n[nH]c3ccccc23)cc1)N1CCNCC1` is 6.84% (inactive).

For the compound `O=C1Cc2cc(S(=O)(=O)N3CCN(c4ccc(O)cc4)CC3)ccc2N1`, the “activity change, negative = inhibition” value was -19.2% (inactive).

Regarding `CC(=O)N1CCN(c2ccc(N)cc2)CC1`, the “activity change, negative = inhibition” value was -25.5% (inactive). Take `C[C@@H]1COC(Nc2ccc3ncnc(Nc4ccc(OCc5nccs5)c(Cl)c4)c3c2)=N1`: the “activity change, negative = inhibition” value is -3.72% (inactive). On the same count and under the same terms, the figure for `Cn1cc(-c2cnn3c(N)c(Br)c(C4CCCNC4)nc23)cn1` (stereo not given) is 9.67% (inactive); for `CCCNC(=O)[C@H]1O[C@@H]1C(=O)N[C@H](C(=O)N1CCC[C@H]1C(=O)OC)C(C)CC` (stereo not given in full) it is 3.98% (inactive). As for `CC(/C=C/C(=O)NO)=C\[C@@H](C)C(=O)c1ccc(N(C)C)cc1`, the “activity change, negative = inhibition” value was 6.53% (inactive).

With `Cc1cnc(Nc2ccc(F)cc2Cl)nc1-c1c[nH]c(C(=O)NC(CO)c2cccc(Cl)c2)c1` (stereo not given), the “activity change, negative = inhibition” value is -2.97% (inactive). Still for that read-out and setting: the figure for `Nc1ccccc1S(=O)(=O)Nc1cccc2cccnc12` is -8.8% (inactive).

Take `COc1ccc2[nH]c(S(=O)Cc3ncc(C)c(OC)c3C)nc2c1` (stereo not given): the “activity change, negative = inhibition” value is -3.77% (inactive). As to `Cc1cccc(-c2[nH]ncc2-c2ccc(F)c(-c3cnn(CCO)c3)c2)n1`, the “activity change, negative = inhibition” value is -1.64% (inactive). As for `CC(C)NC(=O)COc1cccc(-c2nc(Nc3ccc4[nH]ncc4c3)c3ccccc3n2)c1`, the “activity change, negative = inhibition” value was -0.177% (inactive). Take `C=CC(=O)Nc1cccc(Nc2nc(Nc3ccc(N4CCN(C(C)=O)CC4)cc3OC)ncc2C(F)(F)F)c1`: the “activity change, negative = inhibition” value is -2.4% (inactive).

A further experiment addresses Retinaldehyde dehydrogenase 3 (Homo sapiens) (UniProt P47895). As to the kind of experiment: qHTS for Inhibitors of the Aldehyde Dehydrogenase Family (ALDH1A3) Confirmatory screens (AID 2061311). Further: nearly all actives have a fitted effect of over 60% in size. On activity change, negative = inhibition: on the % scale 0 is the no-effect control and ±100 the full control effect. To be noted: ALDH inhibition qHTS; series mostly up to 46 µM; activity change, negative = inhibition: at the top concentration. In general terms: In qHTS, concentration-response curves come from the screen itself.
Regarding `CCOc1ccccc1NC(=O)Nc1cc(C(=O)NCc2ccc(C)cc2)ccc1N1CCCC1`, the “activity change, negative = inhibition” value is 1.94% (inactive). `Cc1ccc([S+](=O)([O-])c2nnn3c2nc(N2CCC(F)CC2)c2ccccc23)cc1`: the “activity change, negative = inhibition” value was -40.4% (inactive). Take `Cn1ncc2c(C(=O)NCC(F)(F)F)cc(-c3ccccc3F)nc21`: the “activity change, negative = inhibition” value was -45.3% (inactive).

Consider `COc1ccc(C2(C(=O)NCc3ccccc3)CCOCC2)cc1`, for which the outcome was inactive. As to `CCc1ccccc1NC(=O)c1ccc(F)c(S(=O)(=O)N2CCN(c3cccc(Cl)c3)CC2)c1`, the “activity change, negative = inhibition” value was 4.87% (inactive).

Take `COc1ccc(-c2nnc3ccc(NCCc4ccccc4)nn23)nc1`: the Potency is 20 µM (active). Consider `O=C1Cc2cc(S(=O)(=O)N3CCN(c4ccccc4)CC3)ccc2N1`, for which the outcome was inactive. For the compound `COc1ccccc1-c1ccc2ncc(Nc3cccc(O)c3)n2n1`, the “activity change, negative = inhibition” value is -17.9% (inactive). With `O=C(CSc1nc(-c2ccco2)nc2cc(=O)[nH]n12)Nc1ccccc1Cl`, the “activity change, negative = inhibition” value is -24.6% (inactive). In the case of `Cc1noc(C)c1-c1cnc(Nc2ccc(F)c(Cl)c2)c2c1CCO2`, the Potency is 31.6 µM (active). As for `COc1ccc(N2CCN(C(=O)CS(=O)(=O)c3cccc4nsnc34)CC2)cc1`, the “activity change, negative = inhibition” value was 2.92% (inactive). On to `Cc1cccc(-c2cccc(CN)c2)c1`, for which the “activity change, negative = inhibition” value was -22.7% (inactive). On the same count and under the same terms, the figure for `O=C(Cn1cnc2onc(-c3ccc(Cl)cc3)c2c1=O)Nc1ccc(F)cc1` is -20.8% (inactive). For the compound `CN1Cc2nc(Nc3ccc(C(F)(F)F)cc3)ccc2OCC1=O`, the Potency is 15.8 µM (active). Regarding `COc1ccc(CC(=O)Nc2ccc([C@H]3OCC(=O)N(Cc4ccccc4)[C@@H]3CO)cc2)cc1`, the “activity change, negative = inhibition” value is -9.11% (inactive).

In the case of `COc1cc(F)ccc1-c1cnc2n[nH]c(-c3sccc3C)c2n1`, the compound was classed as inactive. Regarding `COc1cc(CNC(=O)c2ccc(NC(=O)N3CCCCc4ccccc43)cc2)cc(OC)c1OC`, the “activity change, negative = inhibition” value is -21.7% (inactive).

`CCc1nn(-c2ccc(OC)cc2)c(Oc2ccccc2F)c1CCC(=O)NC(C)C`: the “activity change, negative = inhibition” value was -9.42% (inactive). As to `COc1ccc(C(=O)NCc2nnc3ccc(-c4ccccc4)nn23)c(C)c1`, the “outcome” value was “inactive; activator”. On to `O=C(CCS(=O)(=O)c1cccc2nonc12)Nc1ccc(F)cc1F`, for which the “activity change, negative = inhibition” value was -34.9% (inactive).

As to `O=C(Nc1ccc(Oc2ccccc2)cc1)c1ccc(F)c(S(=O)(=O)N2CCN(c3cccc(Cl)c3)CC2)c1`, the call was inactive. As for `Cc1ccc(-n2c(=O)c3c(cnn3C)n(CC(=O)Nc3cccc(Cl)c3)c2=O)cc1`, the “activity change, negative = inhibition” value was 4.67% (inactive).
